{"source": "PubChem BioAssay (NCI)", "note": "This is part of a sample that, as a whole, favours compounds with a hit. Of some 79,000 tested, about 15% had one in any assay. A number with no mark means an inactive call. Calls of active or inactive are those of the source. No stated cut-off is given here; in the data, active means growth inhibition above about 70%; inactive means the rest."}
{"assay": "NCI Yeast Anticancer Drug Screen. Data for the cln2 rad14 strain (AID 165);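 further: 0% = growth equal to vehicle treated cultures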", "conditions": "S. cerevisiae cln2 rad14 strain, at 50.0 µM (retest, dose inferred, filed as 5.0), hits give high values", "how_it_was_run": "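Compounds are applied to the cln2 rad14 yeast strain, and growth is then compared with that of vehicle-treated cultures to give inhibition.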"}
{"smiles": "Cc1ccccc1Sc1ccccc1[N+](=O)[O-]", "growth inhibition": "7%"}
{"smiles": "Nc1nc(-c2ccc3c(c2)Sc2ccccc2O3)cs1", "growth inhibition": "99% (active)"}
{"smiles": "CC(C)(C)C1CCC2c3c([nH]c4ccccc34)C3C(=O)N(c4ccc(C(=O)O)cc4)C(=O)C3C2C1", "note": "(stereo not given)", "growth inhibition": "98% (active)"}
{"smiles": "CCC[CH2][Sn]([CH2]CCC)([O]N(C)C(=O)c1ccc(Br)cc1)[O]N(C)C(=O)c1ccc(Br)cc1", "growth inhibition": "98% (active)"}
{"smiles": "COC(=O)c1ccc([N+](=O)[O-])o1", "growth inhibition": "5%"}
{"smiles": "O=C(OC1=C(Br)C(=O)c2ccccc2C1=O)c1ccccc1", "growth inhibition": "58%"}
{"smiles": "O=C(O)C/C(=C\\c1ccco1)C(=O)O", "growth inhibition": "-1%"}
{"smiles": "N#C/C(=C/c1ccc([N+](=O)[O-])o1)c1ccccc1", "growth inhibition": "23%"}
{"smiles": "CCN(CC)CCOc1ccc(C=C2c3ccccc3-c3ccccc32)cc1", "growth inhibition": "99% (active)"}
{"smiles": "Nc1ncnc(N2CCOCC2)c1N", "growth inhibition": "2%"}
{"smiles": "Cc1cc(Cl)ccc1N1C(=O)C(=O)C(c2nc3ccccc3o2)C(=O)C1=O", "growth inhibition": "98% (active)"}
{"smiles": "Cc1nc2c(Cl)nc(Cl)nc2s1", "growth inhibition": "97% (active)"}
{"smiles": "CC1=NOC(=O)/C1=C/c1ccc(Cl)c(Cl)c1", "growth inhibition": "61%"}
{"smiles": "CN(CCC(=O)/C(=C\\c1ccc(Cl)cc1)c1ccccc1)Cc1ccccc1", "growth inhibition": "98% (active)"}
{"smiles": "C(=N\\N=C\\c1ccc2c(c1)OCO2)/c1ccc2c(c1)OCO2", "growth inhibition": "-6%"}
{"smiles": "Clc1ccc(CSc2ncnc3c2ncn3C2CCCCO2)cc1", "note": "(stereo not given)", "growth inhibition": "88% (active)"}
{"smiles": "CC(=O)OC/C=C/CCCOC(C)=O", "growth inhibition": "31%"}
{"smiles": "CCCCCCCCCCOC(=O)c1cccnc1", "growth inhibition": "34%"}
{"smiles": "Cc1ccc2c(c1)C1(SCC(=O)N1c1ccc(Cl)cc1)C(=O)N2", "note": "(stereo not given)", "growth inhibition": "28%"}
{"smiles": "Oc1ccc(C2CCc3ccccc32)cc1", "note": "(stereo not given)", "growth inhibition": "98% (active)"}
{"smiles": "[O-][N+]1=C2CCC/C(=N/O)C2(O)C2CCCCC21N1CCOCC1", "note": "(stereo not given)", "growth inhibition": "26%"}
{"smiles": "CCCCN(c1ccccc1)c1ncnc2c1ncn2C", "growth inhibition": "76% (active)"}
{"smiles": "Cc1cc(C)nc(/C=C/c2ccccc2)c1", "growth inhibition": "16%"}
{"smiles": "CCCCN(C)N=Nc1c(C(N)=O)n[nH]c1C(C)C", "growth inhibition": "-5%"}
{"smiles": "O=C1C(Cl)=C(Cl)C(=O)C2=C1CC(Cl)C(Cl)C2", "note": "(stereo not given)", "growth inhibition": "99% (active)"}
{"smiles": "O=C1Oc2ccccc2C(=O)/C1=C/N1C(=O)/C(=C/c2ccc3c(c2)OCO3)SC1=S", "growth inhibition": "82% (active)"}
{"smiles": "O=C(/C=C/c1ccc(O)cc1)c1cc(Cl)ccc1O", "growth inhibition": "97% (active)"}
{"smiles": "CCCC(C(=O)OCCNC1CCCCC1)c1ccccc1", "note": "(stereo not given)", "growth inhibition": "47%"}
{"smiles": "c1ccc2cc3c(cc2c1)Nc1c2ccccc2nc2cccc-3c12", "growth inhibition": "54%"}
{"smiles": "CCCC1CCCC1(CC(=O)c1ccccc1)C(=O)O", "note": "(stereo not given)", "growth inhibition": "54%"}
{"smiles": "COc1ccc(CCN2C(=O)C(=O)N(C3CCCCC3)C2=O)cc1OC", "growth inhibition": "0%"}
{"smiles": "COC(C(=O)O)c1ccccc1", "note": "(stereo not given)", "growth inhibition": "-5%"}
{"smiles": "CCCCCCCCC(=O)NCCCNCCCNC(=O)CCCCCCCC", "growth inhibition": "-22%"}
{"smiles": "C[Si](C)(CCC(=O)O)O[Si](C)(C)CCC(=O)O", "growth inhibition": "59%"}
{"smiles": "Cc1c2cc[n+](C)cc2c(C)c2c1[nH]c1ccc(Cl)cc12", "growth inhibition": "98% (active)"}
{"smiles": "O=[N+]([O-])c1ccc(C2=Nn3c(nnc3-c3ccc(Cl)cc3)SC2)o1", "growth inhibition": "94% (active)"}
{"smiles": "CCCCCCCCCCN(CCCCCCCCCC)CC(O)c1cc(-c2ccccc2)nc2ccccc12", "note": "(stereo not given)", "growth inhibition": "26%"}
{"smiles": "O=C(c1ccccc1)C(c1ccccc1)C1(O)C(=O)Nc2c(Cl)cc(Cl)cc21", "note": "(stereo not given)", "growth inhibition": "-6%"}
{"smiles": "COC(=S)S", "growth inhibition": "-2%"}
{"smiles": "CC/C(=C(\\CC)c1ccc(O)c(CN(CC)CC)c1)c1ccc(OC)cc1", "growth inhibition": "80% (active)"}
